# Assay outcomes from PubChem.
# aSyn 5UTR act – Activators via SNCA 5'UTR binding, MLPCN; alpha-synuclein 5'UTR reporter, activators screen; activity score, % (tested at 7.5 µM), hits read low; 300,000 tested, 7.1% active; in the data active = activity score below about -60%
# * hit, by the source's call. A selection follows.
SMILES,aSyn 5UTR act
CCC(=O)Nc1ccc(NC(=S)NC(=O)/C=C/c2ccccc2)cc1,-62*
Nc1ccc(C#Cc2ccc3oc4ccccc4c(=O)c3c2)cc1,-66*
Cc1cc(C)n(CCc2nc(-c3cc4ccccc4o3)cs2)n1,-112*
Cc1coc(C)c1C(=O)Nc1ccc2ccccc2c1,-162*
COc1ccc(Oc2ncnc3sccc23)cc1,-95*
COc1ccc(C(=O)O/N=C(\N)c2cccc(C)c2)cc1OC,-165*
Clc1ccc(Nc2nc(-c3cccnc3)cs2)cc1,-146*
Cc1nc(N)sc1-c1csc(Nc2cccc(O)c2)n1,-79*
O=C(Nc1ccc(Br)cc1Cl)c1cnccn1,-70*
Cc1nn(-c2ccccc2)c(Cl)c1/C=N\NC(=O)c1cnccn1,-106*
O=C(CSCc1ccccc1)N1CCN(c2ccccc2)CC1,-103*
Oc1ccc(Br)cc1/C=N/n1cnc2ccccc21,-262*
CCOc1ccc(N/C=C/C(=O)c2ccc3ccccc3c2)c([N+](=O)[O-])c1,-159*
COc1ccccc1-c1nc(-c2ccncc2)no1,-123*
O=C(Nc1nc2ccccc2s1)c1c(F)cccc1Cl,-86*
COc1ccc(-c2cc(=Nc3c(C)n(C)n(-c4ccccc4)c3=O)c3ccccc3o2)cc1,-270*
CCN(CC)c1ccc(NC(=S)NC(=O)c2cccs2)cc1,-156*
Cc1cc(CNC(=O)c2cccc(OC3CCN(S(=O)(=O)N(C)C)CC3)c2)on1,-139*
O=c1sc2ccccc2n1CCOc1ccccc1,-133*
COc1cc(-c2nc3ccccc3s2)ccc1O,-222*
c1ccc2c(COn3nnc4ccccc43)cccc2c1,-223*
O=C(C1CC(c2ccccc2O)=NO1)N1CCCCC1 (centres undefined),-112*
COc1cc(/C=C/C(=O)c2ccc([N+](=O)[O-])o2)ccc1O,67
CCOC(=O)c1cn2nc(Oc3ccccc3)ccc2n1,-149*
CCOC(=O)c1cnc(SCC(=O)c2ccccc2)nc1N,-141*
SMILES,aSyn 5UTR act
CCc1ccc(C(=O)/C=C/c2cnn(C)c2C)s1,-117*
Cc1ccc(/C=N/NC(=O)NC2CCCCC2)o1,-66*
CCOC(=O)c1cnn(-c2cc(Oc3ccccc3)ncn2)c1N,-101*
Cc1cc2ncc(-c3cccc(Cl)c3)cn2n1,-117*
COc1ccc(OCc2cc(C(=O)NC(C)c3csc(C)n3)no2)c(Cl)c1 (centres undefined),-119*
CC(C)C(=O)Nc1ccc(-c2csc(-c3ccccc3)n2)cc1,-205*
COc1ccc(/C=C/c2nc(N)nc(-c3ccccc3O)n2)cc1,-116*
S=C1NC2=C(CCCC2=C2SCCS2)C(c2ccccc2)N1 (centres undefined),-324*
CC(C)OC(=O)c1ccc(N2CCN(c3ccccc3F)CC2)nc1,-68*
O=C(COc1ccc2ccccc2c1Br)N1CCCC1,-90*
Cc1cccc(CS(=O)(=O)c2ncc(Cl)c(C(=O)NCc3ccccc3)n2)c1,64
CCCc1cc(C(=O)Nc2cc(C)ccc2O)no1,-250*
NC(=O)c1ccsc1NC(=O)c1ccc(S(=O)(=O)N2CCCCC2)cc1,-96*
COc1ccc2nc(NC(=O)C3COc4ccccc4O3)sc2c1 (centres undefined),-80*
COc1ccc(C=C2c3ccccc3C(=O)c3ccccc32)c(OC)c1,98
O=C1c2ccccc2C(=O)c2cc(NC(=O)C3CC3)ccc21,-161*
C=CCOc1ccc(/C=N/Nc2ccccn2)cc1OC,-246*
CCOC(=O)c1sc(NC(=O)c2ccccc2)cc1C,-181*
C/C(=N\OC(=O)NC1CCCCC1)c1sc(-c2ccccc2)nc1C,-115*
Cc1ccc(CS(=O)(=O)c2ncc(Cl)c(C(=O)Nc3ccc(OC(F)F)cc3)n2)cc1,61
COc1ccc(NC(=O)NC2CCCCC2C)cc1 (centres undefined),-81*
Cc1csc(NC(=O)c2ccoc2C)n1,-191*
CC(=O)Nc1ccc(C2CC(c3ccc(Cl)cc3)=NN2c2ccccc2)cc1 (centres undefined),-79*
COc1ccc(-c2nnn(Cc3ccccc3F)n2)cc1,-207*
C=CCn1c2ccccc2c(=O)c2cc(C#Cc3ccsc3)ccc21,-211*
SMILES,aSyn 5UTR act
Cc1ccc(-c2csc(C(C#N)=C3CCCC3)n2)cc1,-236*
O=C(NCc1ccccc1Cl)c1cc2ccccc2oc1=O,-144*
O=C(CCS(=O)(=O)c1ccccc1)N(CCCN1CCOCC1)c1nc2ccccc2s1,-106*
COc1cc(OC)c(OC)cc1CN1CCCC(C(=O)c2ccccc2SC)C1 (centres undefined),50
c1ccc(C2=NNC(=NC3CC3)SC2)cc1,58
CCS(=O)(=O)N1Cc2ccccc2CC1C(=O)Nc1ncc(C)s1 (centres undefined),-126*
CNC(=S)Nc1cccc(-c2cnc3ccccc3n2)c1,-144*
Cc1cccc2sc(N(CCCN(C)C)C(=O)c3ccc4ncsc4c3)nc12,-92*
O=C(NCc1cccs1)c1nc2c(nnn2Cc2ccccc2Cl)c(=O)[nH]1,77
C(=N\N1CCN(c2ccccc2)CC1)/c1ccccc1,-123*
C=CCN(C(=O)CSC1=NC(=O)CN1C(C)=O)c1nc(C)c(-c2ccccc2)s1,-118*
CCN(CC)C(=O)c1ccc(-c2cccs2)s1,-73*
COc1ccc(NC(=S)Nc2ccc3snnc3c2)cc1,-107*
CCOC(=O)/C=C/c1ccc2oc3ccccc3c(=O)c2c1,-191*
COc1cccc(NC(=O)c2ccc(CN3CCc4ccccc4C3)cc2)c1,-104*
O=C(CSc1nnc(-c2ccc(Br)cc2)o1)Nc1cccc(C(=O)O)c1,98
CS(=O)(=O)Nc1ccc(OCc2ccccc2)cc1,-168*
Cc1cccc(NC(=O)CCCc2ccccc2)c1,-172*
CCCn1c(CNc2ccccc2O)nc2ccccc21,-84*
S=c1[nH]nc(-c2ccn[nH]2)n1-c1ccccc1Cl,-86*
CCOC(=O)c1sc(Nc2cccc(Cl)c2)nc1C,-102*
Cc1cc(C)c2c(c1)C(=O)/C(=C/c1ccc(C(=O)O)cc1)CC2,-79*
Clc1ccccc1-c1nnc(-c2cccnc2)o1,-139*
Clc1cccc(-c2nc(-c3ccccn3)no2)c1,93
Nc1ccc(C(=O)OCc2nc3c(ccc4ccccc43)[nH]2)cc1,-116*
SMILES,aSyn 5UTR act
COc1ccc(/C=C/C(=O)Nc2ccccc2C(=O)N2CCCC2)cc1,-86*
CCc1ccc(NC(=O)c2nc(S(=O)(=O)Cc3ccccc3)ncc2Cl)cc1,91
Cc1cc(=O)[nH]c(SCCOc2ccc3c(c2)CCC3)n1,-107*
O=C(Nc1ccccc1)C1COc2ccccc2O1 (centres undefined),-82*
COc1ccc(CNC(=O)c2nc(S(=O)(=O)Cc3ccccc3)ncc2Cl)cc1,49
COC(=O)N/N=C\c1ccc(OC/C=C/c2ccccc2)cc1,-95*
O=c1c2ccccc2nc(SCc2nc3ccccc3s2)n1CCCO,-182*
Cc1cc(C)nc(Nc2ccc(N3CCCC3)cc2)n1,-65*
COc1ccc(OC)c(Nc2nc(-c3sc(NC(=O)CC(C)C)nc3C)cs2)c1,58
c1ccc(-c2onc(-c3ccco3)c2-c2ccc3[nH]ccc3c2)cc1,-65*
C=CCNc1nc(Nc2ccccc2F)nc(OCC)n1,-122*
COc1ccccc1-c1nnc(Sc2nc([N+](=O)[O-])nn2C)o1,-83*
